According to the supplement of paper PMC3334620:
Whole data set: some 33,000 sequences, median “E-score (-0.5 to 0.5)” near -0.032, cut for the highest 2% near 0.36. The list comes from a sample in which the highest values are over-represented; it also holds similar and randomly drawn sequences.

Target: T1, Sko1 (UniProt Q02100)
T1 sequence: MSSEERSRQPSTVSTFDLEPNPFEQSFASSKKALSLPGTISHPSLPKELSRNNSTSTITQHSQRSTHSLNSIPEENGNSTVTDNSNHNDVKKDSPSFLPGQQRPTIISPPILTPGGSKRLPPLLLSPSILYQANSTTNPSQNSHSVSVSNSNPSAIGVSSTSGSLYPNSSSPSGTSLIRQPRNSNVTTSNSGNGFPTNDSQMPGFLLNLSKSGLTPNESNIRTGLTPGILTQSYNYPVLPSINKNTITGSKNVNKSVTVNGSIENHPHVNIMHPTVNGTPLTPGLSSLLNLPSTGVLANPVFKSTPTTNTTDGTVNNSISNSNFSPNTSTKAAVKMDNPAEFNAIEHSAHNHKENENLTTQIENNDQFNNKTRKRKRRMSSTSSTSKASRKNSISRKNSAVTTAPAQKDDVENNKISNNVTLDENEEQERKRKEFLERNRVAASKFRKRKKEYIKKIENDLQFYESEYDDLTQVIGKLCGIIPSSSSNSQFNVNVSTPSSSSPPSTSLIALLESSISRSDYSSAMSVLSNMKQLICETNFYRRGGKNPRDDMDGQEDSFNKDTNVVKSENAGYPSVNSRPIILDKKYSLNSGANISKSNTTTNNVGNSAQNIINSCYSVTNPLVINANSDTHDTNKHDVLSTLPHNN
Experiment: PBM E-score (8-mer binding enrichment) (E-score (-0.5 to 0.5)); higher = stronger / more preferred TF binding
Settings: protein concentration: 200 nM; construct: GST-full length
Procedure: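 Universal 'all 10-mer' protein binding microarrays (Agilent AMADID 015681) probed with GST-tagged S. cerevisiae TFs (full-length or DBD) made by in vitro transcription/translation (PURExpress), about 100-200 nM. Bound TF was detected with fluorescent anti-GST. Each ungapped 8-mer (which stands for itself and its reverse complement) is scored by the PBM enrichment score (E-score), a modified Wilcoxon-Mann-Whitney statistic from -0.5 to +0.5, computed with the Universal PBM Analysis Suite. Scale: above 0.35 generally sequence-specific binding.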

| Sequence | PBM E-score |
| --- | --- |
| CACGCATA | 0.0358 |
| AACATTCC | 0.0401 |
| TCACAAGA | -0.00762 |
| GAGTATAC | 0.192 |
| ACGAGATA | 0.207 |
| ACCCACGA | -0.0425 |
| AAATGTCG | 0.159 |
| AGTAAACA | 0.0928 |
| CCGTATAC | 0.0259 |
| GTGTCCCA | -0.0921 |
| AGTCACAC | -0.0301 |
| ACGTAAGC | 0.455 |
| CACACGGA | -0.167 |
| ACTGACGG | -0.104 |
| ACCGCCGT | -0.264 |
| AGGCCCCG | -0.372 |
| ACGGTAGG | -0.189 |
| GTACATCA | 0.366 |
| CCGTCAGC | -0.127 |
| ACGCAACC | 0.379 |
| ATCATTAA | 0.239 |
| CCGTCTTC | -0.306 |
| GGTAAATA | 0.0846 |
| ATTACTCG | 0.204 |
| GCGTCAAA | 0.274 |

| Sequence | PBM E-score |
| --- | --- |
| ATGTCGTC | 0.365 |
| ATTATGTA | 0.398 |
| AACTTACC | -0.0258 |
| TAACGTAA | 0.457 |
| ATCAGGTG | -0.0909 |
| TCGAGTCA | -0.00474 |
| CTCTTTCA | -0.0826 |
| ACGTGTGC | 0.388 |
| CGCATCAG | -0.0566 |
| ACGTATCT | 0.419 |
| CTACATTA | 0.00265 |
| AACTACGA | 0.198 |
| AAGACGTG | 0.291 |
| GTAGATTA | 0.269 |
| CCGTACCA | -0.118 |
| GTGTAAGA | 0.0148 |
| GACCTCGC | -0.122 |
| ACATACGC | 0.28 |
| CAGATGGA | -0.0703 |
| ATACGCGC | 0.188 |
| AGACGTGG | 0.203 |
| ATTTTACG | 0.383 |
| CACTGACC | -0.26 |
| CAGGACCC | -0.221 |
| CAAACCTG | -0.0692 |

| Sequence | PBM E-score |
| --- | --- |
| TCATTGAA | 0.146 |
| ACGTGAGG | 0.276 |
| AACGTCGA | 0.281 |
| CCCTGATA | -0.149 |
| TGACGCAA | 0.483 |
| AGTATGTA | 0.0841 |
| ATCATACC | 0.171 |
| CTCGGATC | -0.0845 |
| ATGTCATG | 0.403 |
| ACACGTGA | 0.415 |
| AACTAAGC | 0.123 |
| GCGTGTGA | 0.107 |
| TCAGCCGA | -0.104 |
| ATTACCTG | 0.067 |
| CGTAGTAC | 0.372 |
| TGACGACA | 0.467 |
| CTTGATGC | -0.116 |
| GCCTCAGA | -0.148 |
| GACACGTA | 0.44 |
| TCGTCTCA | -0.0858 |
| AATACGGA | 0.138 |
| GCGTAACA | 0.317 |
| CGTGGTTC | 0.0129 |
| CACGTCAA | 0.426 |
| CTCAGGAG | -0.159 |

| Sequence | PBM E-score |
| --- | --- |
| AGCACGAG | -0.0498 |
| ACCATTGA | 0.0435 |
| ACGTCAAG | 0.444 |
| CATAAGAC | 0.1 |
| CGTATTAC | 0.387 |
| ACCGTACA | 0.0593 |
| TAGGTTCA | -0.0685 |
| CTACGTGA | 0.404 |
| ACGTCAGG | 0.457 |
| CCACGTGG | 0.177 |
| ATACGCAC | 0.389 |
| AGTCAATC | 0.017 |
| ATTTCGAA | 0.247 |
| GCGACGAC | -0.08 |
| GGACCTCA | -0.0759 |
| ACGCAAGC | 0.327 |
| ACCGTATG | 0.105 |
| CCGTAAAC | 0.104 |
| ATACGTAG | 0.471 |
| AACTTACG | 0.408 |
| TCGTCAGA | 0.307 |
| ACGTCAGA | 0.479 |
| ACGTGCGG | 0.308 |
| ATACGCAT | 0.375 |
| ACGTACGG | 0.38 |

| Sequence | PBM E-score |
| --- | --- |
| GTACATGA | 0.184 |
| ACTGCACA | -0.0526 |
| ACGACGTA | 0.446 |
| ACTACGCG | 0.245 |
| TCGCGACA | -0.0189 |
| CATTTACC | 0.129 |
| CGAGCAAG | -0.129 |
| ACGCCATC | 0.376 |
| ATACGCGA | 0.281 |
| GCGTATCC | 0.142 |
| GTAATGAC | 0.399 |
| AGGTCACG | 0.0716 |
| TCCGTAGA | -0.15 |
| ACTACGCC | -0.00632 |
| ACTTAGTG | 0.00172 |
| TAGTATCA | 0.187 |
| ACCGCATC | -0.161 |
| CCGCGTCC | -0.00078 |
| AATTAGGT | 0.26 |
| CTTACGTA | 0.489 |
| TCCGTACA | 0.0313 |
| CCGTCTTA | 0.00816 |
| CAAGTCTA | -0.0923 |
| GGCGGACC | -0.321 |
| CCTCACAG | -0.175 |

| Sequence | PBM E-score |
| --- | --- |
| CAATTCAC | 0.049 |
| TACGTATA | 0.483 |
| GTCCGTCA | 0.179 |
| AAACGTCG | 0.238 |
| ACACTCAG | -0.0491 |
| ATCTGTAG | -0.0704 |
| CCTCATAG | 0.1 |
| CGTGTGGA | 0.00704 |
| CCTAACGC | 0.0788 |
| CCGTGTTA | -0.0886 |
| CCGTCAGG | -0.0861 |
| ACGTATCG | 0.452 |
| AGCCGCAG | -0.223 |
| TACGTCTA | 0.421 |
| ATGATGAA | 0.321 |
| CTCGCAAG | 0.0771 |
| TCGGGCAA | -0.0812 |
| GAGACCGC | -0.32 |
| CACGTGAG | 0.344 |
| ACTCACGC | 0.14 |
| ACGACGTG | 0.365 |
| CACATCAC | 0.154 |
| CTCGGTAC | -0.0539 |
| CATACGCG | 0.246 |
| ATCCATGG | -0.237 |

| Sequence | PBM E-score |
| --- | --- |
| AGACAGTG | -0.112 |
| CTTACGAA | 0.275 |
| ATCGTACG | 0.282 |
| CAGGTTTC | -0.0189 |
| CACGCACG | 0.204 |
| ACGTGCAA | 0.35 |
| ATTCAAGC | 0.106 |
| GTGCATGA | 0.133 |
| GCAACGAA | 0.148 |
| AAACGTGT | 0.288 |
| GTGTCAGA | -0.06 |
| GGACGTCC | -0.151 |
| CATTACGG | 0.292 |
| GCGTAGGA | 0.0517 |
| GAGACGAA | -0.0289 |
| ACGCGGCT | 0.124 |
| TCGCTTAA | -0.0032 |
| ACATCCGG | -0.227 |
| CCGACGGA | -0.237 |
| CGTTCTAA | 0.131 |
| AGATGGTC | -0.139 |
| GAGACTGC | -0.054 |
| TGGTCACA | 0.0263 |
| CCGATTAC | 0.0359 |
| AAGACGAG | -0.189 |
